The values that follow come from article PMC9911399, “Two distinct binding modes provide the RNA-binding protein RbFox with extraordinary sequence specificity”.

Positions count from the first letter of the chain named. Over roughly 16,000 sequences, “ka relative to ugcaugu” has its median near 0.096; the highest 2% begin near 0.35. The list comes from a sample in which the highest values are over-represented; it also holds similar and randomly drawn sequences.

To fix the notation:
B1: AUUCGUU (DNA:RNA)
RNA: GGGAGACCGGAAUUCAGAUUGUCCAUUCGUUUUAAAUCCCGUCGUAGCCACCA
DNA 1: CAATCTGAATTCCGGTCTCCC
DNA 2: TGGTGGCTACGACGGGATT
B2: UUAGGAG (DNA:RNA)
RNA: B1 RNA with A25U, U27A, C28G, U30A, U31G
DNA 1: CAATCTGAATTCCGGTCTCCC
DNA 2: TGGTGGCTACGACGGGATT
B3: AGGCUCU (DNA:RNA)
RNA: B1 RNA with U26G, U27G, G29U, U30C
DNA 1: CAATCTGAATTCCGGTCTCCC
DNA 2: TGGTGGCTACGACGGGATT
B4: CGCGGGG (DNA:RNA)
RNA: B1 RNA with A25C, U26G, U27C, C28G, U30G, U31G
DNA 1: CAATCTGAATTCCGGTCTCCC
DNA 2: TGGTGGCTACGACGGGATT
B5: UCCAGCA (DNA:RNA)
RNA: B1 RNA with A25U, U26C, U27C, C28A, U30C, U31A
DNA 1: CAATCTGAATTCCGGTCTCCC
DNA 2: TGGTGGCTACGACGGGATT
B6: GGAUCGG (DNA:RNA)
RNA: GGGAGACCGGAAUUCAGAUUGUCCGGAUCGGUUAAAUCCCGUCGUAGCCACCA
DNA 1: CAATCTGAATTCCGGTCTCCC
DNA 2: TGGTGGCTACGACGGGATT
B7: CACCACG (DNA:RNA)
RNA: B1 RNA with A25C, U26A, U27C, G29A, U30C, U31G
DNA 1: CAATCTGAATTCCGGTCTCCC
DNA 2: TGGTGGCTACGACGGGATT
B8: GGAUAUG (DNA:RNA)
RNA: B6 RNA with C29A, G30U
DNA 1: CAATCTGAATTCCGGTCTCCC
DNA 2: TGGTGGCTACGACGGGATT
B9: GGAUCGU (DNA:RNA)
RNA: B6 RNA with G31U
DNA 1: CAATCTGAATTCCGGTCTCCC
DNA 2: TGGTGGCTACGACGGGATT
B10: GGGAUUG (DNA:RNA)
RNA: B6 RNA with A27G, U28A, C29U, G30U
DNA 1: CAATCTGAATTCCGGTCTCCC
DNA 2: TGGTGGCTACGACGGGATT
B11: GGGAUCG (DNA:RNA)
RNA: B6 RNA with A27G, U28A, C29U, G30C
DNA 1: CAATCTGAATTCCGGTCTCCC
DNA 2: TGGTGGCTACGACGGGATT
B12: AGAUCGU (DNA:RNA)
RNA: B6 RNA with G25A, G31U
DNA 1: CAATCTGAATTCCGGTCTCCC
DNA 2: TGGTGGCTACGACGGGATT
B13: CGGAUCG (DNA:RNA)
RNA: B6 RNA with G25C, A27G, U28A, C29U, G30C
DNA 1: CAATCTGAATTCCGGTCTCCC
DNA 2: TGGTGGCTACGACGGGATT
B14: CGAUCGU (DNA:RNA)
RNA: B6 RNA with G25C, G31U
DNA 1: CAATCTGAATTCCGGTCTCCC
DNA 2: TGGTGGCTACGACGGGATT
B15: GUAUAUG (DNA:RNA)
RNA: B6 RNA with G26U, C29A, G30U
DNA 1: CAATCTGAATTCCGGTCTCCC
DNA 2: TGGTGGCTACGACGGGATT
B16: CGAUAUG (DNA:RNA)
RNA: B6 RNA with G25C, C29A, G30U
DNA 1: CAATCTGAATTCCGGTCTCCC
DNA 2: TGGTGGCTACGACGGGATT
B17: GUGAGUC (DNA:RNA)
RNA: B1 RNA with A25G, U27G, C28A, U31C
DNA 1: CAATCTGAATTCCGGTCTCCC
DNA 2: TGGTGGCTACGACGGGATT
B18: UUCUCUG (DNA:RNA)
RNA: B6 RNA with G25U, G26U, A27C, G30U
DNA 1: CAATCTGAATTCCGGTCTCCC
DNA 2: TGGTGGCTACGACGGGATT
B19: UUAUUAA (DNA:RNA)
RNA: B6 RNA with G25U, G26U, C29U, G30A, G31A
DNA 1: CAATCTGAATTCCGGTCTCCC
DNA 2: TGGTGGCTACGACGGGATT
B20: UCGAGUG (DNA:RNA)
RNA: B1 RNA with A25U, U26C, U27G, C28A, U31G
DNA 1: CAATCTGAATTCCGGTCTCCC
DNA 2: TGGTGGCTACGACGGGATT

This test addresses T1, RBFOX1 RRM RbFoxmut (Fox-RRM*) (Homo sapiens, UniProt Q9NWB1 109-208, R118D;E147R;N151S;E152T).
T1 sequence: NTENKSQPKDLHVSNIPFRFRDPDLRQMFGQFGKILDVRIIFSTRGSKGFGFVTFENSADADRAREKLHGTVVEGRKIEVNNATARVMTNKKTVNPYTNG
Kind of test: EMSA; HiTS-Eq, 1 nM pool, 10 min; buffer printed only for the single-RNA assays: 10 mM Tris pH 7.5, 150 mM NaCl, 3.4 mM EDTA, 0.001% NP-40, 30 C. The following applies: tags: His6 N-terminal (pET28a); label: 5' 32P. Put shortly: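 These values rest on relative association constants, computed from read-count changes of each RNA species versus the control reaction and normalised to the cognate motif. Reads came from free RNA recovered by 8% native PAGE after purified RbFox RRM (wild type or mutant) at increasing concentrations was equilibrated for 10 min in 50 µL with 1 nM of a 5′-radiolabelled pool with 7 randomized nucleotides and DNA-annealed flanks.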
As for B1, the binding signal is 0.134 KA relative to UGCAUGU.
Then B2, with 0.129 KA relative to UGCAUGU; and B3, with 0.0577 KA relative to UGCAUGU.
Regarding B4, the binding signal is 0.0735 KA relative to UGCAUGU.
Then B5, with 0.123 KA relative to UGCAUGU; and B6, with 0.176 KA relative to UGCAUGU; and B7, with 0.125 KA relative to UGCAUGU.
To B8 belongs 0.496 KA relative to UGCAUGU.
To B9 belongs 0.354 KA relative to UGCAUGU.
As for B10, the binding signal was 0.282 KA relative to UGCAUGU.
To B11 belongs 0.369 KA relative to UGCAUGU; to B12, 0.105 KA relative to UGCAUGU.
To B13 belongs 0.331 KA relative to UGCAUGU.
Then B14, with 0.118 KA relative to UGCAUGU; and B15, with 0.199 KA relative to UGCAUGU; and B16, with 0.159 KA relative to UGCAUGU.
For the molecule B17, the binding signal was 0.138 KA relative to UGCAUGU.
Then B18, with 0.0908 KA relative to UGCAUGU.
As to B19, the binding signal is 0.0751 KA relative to UGCAUGU.
Then B20, with 0.167 KA relative to UGCAUGU.
